# FECH block: inhibitors of human ferrochelatase; P22830; purified FECH, Ni-mesoporphyrin absorbance 550 nm; calls only at 10 µM (by protocol); 20,000 tested, 3.3% active; AID 1671448;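 active means enzyme reaction rate more than 3 SD below the solvent-only control wells on the same plate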;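 further: lower slope than DMSO wells means FECH inhibition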
# Target sequence (P22830 whole entry, looked up): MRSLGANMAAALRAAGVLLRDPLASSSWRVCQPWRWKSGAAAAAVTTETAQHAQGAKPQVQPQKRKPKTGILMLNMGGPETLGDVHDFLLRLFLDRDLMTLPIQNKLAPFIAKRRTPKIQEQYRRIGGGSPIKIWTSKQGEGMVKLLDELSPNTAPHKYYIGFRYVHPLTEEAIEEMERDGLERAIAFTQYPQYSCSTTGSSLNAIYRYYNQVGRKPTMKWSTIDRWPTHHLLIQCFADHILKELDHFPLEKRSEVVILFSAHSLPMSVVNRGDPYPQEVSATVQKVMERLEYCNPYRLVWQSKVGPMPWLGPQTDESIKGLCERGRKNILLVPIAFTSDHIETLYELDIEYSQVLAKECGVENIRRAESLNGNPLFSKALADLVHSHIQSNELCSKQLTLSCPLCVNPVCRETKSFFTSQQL
# Calls only; 0 = inactive; + = active, no number. Shown is part of a subset that was picked to be rich in hits.
SMILES,FECH block
CCc1[nH]c2c(CNc3cc(N4CCOCC4)ncn3)cc(C)cc2c1C,0
COc1cccc(-c2cc(N3CCN(S(=O)(=O)c4ccccc4)CC3)ncn2)c1,+
Cc1cc(C)c(CN2CCCN(Cc3ccc(Cl)cc3)S2(=O)=O)c(C)c1,0
CCCC1C=CCN1c1ncnc2sc3c(c12)CCNC3 (configuration not stated),+
COc1cc(OC)c(NC(=O)NCCn2c(-c3ccncc3)nc3cccnc32)cc1Cl,0
Cc1cc(C)cc(C(=O)Nc2ccc(Nc3nc(C)cc(N(C)C)n3)cc2)c1,+
COc1ccc(Cl)c(CN2CCN(c3ncc(F)cn3)CC2)c1F,0
COc1ccc(S(=O)(=O)Nc2cnc(N(CC(C)C)CC(C)C)c(C(=O)O)c2)cc1,+
Fc1cccc(-n2c(CN3CCNCC3)nc3cccnc32)c1,0
COc1ccccc1OCc1cc(C(=O)N(C)C2Cc3ccccc3C2)n[nH]1,0
O=[N+]([O-])c1ccc(S(=O)(=O)NCc2nc3cccnc3n2Cc2ccccc2)cc1,0
CCN1CCN(Cc2cc(=O)n3[nH]c(-c4ccc(C(C)(C)C)cc4)nc3n2)CC1,0
O=c1ccc(-c2ccc(Cl)c(S(=O)(=O)Nc3ccccc3)c2)n[nH]1,0
O=C(CSc1ccncc1)N1CCCC(c2ccccc2)C1 (configuration not stated),0
Cc1nc(CCN)cc(NCC(O)c2ccccc2)n1 (configuration not stated),0
O=c1cc(CN2CCCCC2)nc2nc(NCc3ccccc3)[nH]n12,0
Cn1nc(C(=O)NCc2ccccc2)c2c1CCN(C(=O)C1CCC1)C2,+
O=S(=O)(c1ccc(Br)cc1)N1CCN(c2cc(-c3cccc(F)c3)ncn2)CC1,0
COc1ccc(NC(=O)C2CCCN2S(=O)(=O)c2ccc3c(c2)CCCC(=O)N3)c(OC)c1 (configuration not stated),0
CCN(CC)S(=O)(=O)N1CCC(C(=O)Nc2ccc3sc(NC(=O)C(C)C)nc3c2)CC1,0
NC(=O)C1CCN(C(=O)CN2c3ccc(Br)cc3-c3ccccc3S2(=O)=O)CC1,0
CCOC(=O)c1cc2ccsc2n1CC(=O)Nc1ccccc1C(=O)OC,0
O=c1c(Nc2ccc(Cl)cc2)c(-c2ccc3c(c2)CCCC3)c1=O,0
Cc1[nH][nH]c(=O)c1CC(=O)NCCn1c(C)cc2ccccc21,0
CC(C)c1ccc(S(=O)(=O)NCc2nc3cccnc3n2Cc2ccc(Cl)cc2)cc1,0
SMILES,FECH block
C=CCNC(=O)CN1c2ccc(Br)cc2-c2ccccc2S1(=O)=O,+
Cc1cc(N2CCCN(C(=O)CSc3ncccn3)CC2)ccn1,0
COc1ccc(Cn2c(CNS(=O)(=O)c3ccc(C(C)C)cc3)nc3cccnc32)cc1,0
Cc1ccc(-c2cc(N3CCN(S(=O)(=O)c4ccc(Br)cc4)CC3)ncn2)cc1,+
COc1ccc(N2CCCS2(=O)=O)cc1NC(=O)c1ccc(Br)o1,0
CSc1nc(NCCC2=CCCCC2)c(C#N)c(-c2ccccc2)n1,+
Cc1nn(C)c(C)c1CN(CCO)C(=O)CC12CC3CC(CC(C3)C1)C2,0
Cc1cc(C)n2nc(CN(c3ccc(F)cc3)S(=O)(=O)c3ccc(Cl)cc3)nc2n1,0
Cc1cc(C)n2nc(CN(c3ccc(Cl)cc3)S(=O)(=O)c3ccccc3)nc2n1,+
CC(C)C1=NOC(C(=O)NC2CCN(S(C)(=O)=O)CC2)C1 (configuration not stated),0
Cc1ccc(F)c(-c2c(-c3ccccc3)ncn2C)c1F,0
COc1ccc(Nc2nc(N3CCCCC3)nc3c2cnn3-c2ccccc2)cc1,0
COc1cccc(-c2cc(N3CCN(S(=O)(=O)c4ccc(OC)c(Cl)c4)CC3)ncn2)c1,0
Cc1ccccc1OC1CN(C(=O)c2cn(CCN)nn2)C1,0
O=C(NCc1ccccc1)c1nc[nH]c1C(=O)NCc1cccnc1,0
COCc1cc(CNC(=O)c2csc(-c3cccs3)n2)[nH]n1,0
CSc1nc(NCc2ccc(Cl)cc2)c(C#N)c(-c2ccccc2)n1,0
CCOc1ccc(NC(=O)Nc2ccc(Sc3cc(CC)nc4nc(C)nn34)cc2)cc1,0
O=C(CN1CCN(Cc2ccccc2Cl)S1(=O)=O)Nc1ccc(F)cc1,0
Cn1c(=O)n(C)c2cc(Cn3cc(C4CC=CCC4)nn3)ccc21 (configuration not stated),0
CSc1nc(NCCN2CCOCC2)c(C#N)c(-c2ccccc2)n1,0
CC(C)c1nc(CCn2cncn2)n(-c2ccc3c(c2)OCCO3)n1,0
O=C(CN1C(=O)C2CCCCN2C(=O)c2ccccc21)N1CCN(Cc2ccccc2)CC1 (configuration not stated),0
CC(C)c1cc(=O)n2[nH]c(CNc3ccccc3)nc2n1,+
COc1cccc(NCc2cc(=O)n3[nH]c(NCc4ccccc4)nc3n2)c1,0
SMILES,FECH block
COc1cc2c(cc1-c1nccn1CC1CCS(=O)(=O)C1)CCC2 (configuration not stated),0
COc1cccc(Cn2c(CNS(=O)(=O)c3ccccc3Cl)nc3cccnc32)c1,0
O=C(NCC(=O)N1CCC(c2nc(-c3ccc(Cl)cc3)no2)CC1)c1ccco1,0
CCNC(=O)C1CCN(C(=O)c2cc(CN(C)Cc3ccccc3)on2)C1 (configuration not stated),0
CC(C)CN(CC(C)C)c1ncc(NS(=O)(=O)c2ccc(F)cc2)cc1C(=O)O,0
CC(C)C(=O)Nc1nc2n(n1)C(c1c(F)cccc1Cl)C=C(c1ccccc1)N2 (configuration not stated),+
Cc1ccc(C(C(=O)NCCN2CCCOC2=O)N(C)C)cc1 (configuration not stated),+
CCc1ccc2c(c1)-c1ccccc1S(=O)(=O)N2CC(=O)NCCN1CCOCC1,0
Cc1oc(-c2ccccc2Cl)cc1C(=O)NCCN1CCNC1=O,0
COc1ccccc1C1CCN(C(=O)CCC(=O)NC2CCCC2)CC1,0
Cc1cccc(NC(=O)CN2CCN(Cc3ccccc3C)S2(=O)=O)c1,0
O=C(CN1CCN(Cc2ccccc2Cl)S1(=O)=O)NCc1ccccc1Cl,0
CCc1cc(C(=O)NCc2cc(C)cc3c(C)c(CC)[nH]c23)n(C)n1,+
Cc1nn(C)c(C)c1-c1ccnc(N(C)Cc2cc(-c3ccccn3)no2)n1,0
Cc1ccc2cc(-c3noc(CCC(=O)N4CCC(C)CC4)n3)c(=O)[nH]c2c1,0
Cc1ccc2oc(C(=O)NCc3n[nH]c4c3CCC4)cc2c1,0
CSCCC(=O)N(Cc1ccc(F)cc1)CC1CCCO1 (configuration not stated),0
COc1ccccc1NC(=O)C1CCCN1S(=O)(=O)c1cc2c(cc1C)NC(=O)CO2 (configuration not stated),0
CCN1CCN(C(=O)CN2C(=O)C3CCCCN3c3ccc(C(=O)N(C)C)cc32)CC1 (configuration not stated),0
CCN(CCO)c1nc(Nc2ccc(Cl)cc2)c2cnn(-c3ccccc3)c2n1,0
Cc1ccc(Nc2cc(C)nc(Nc3ccc(NC(=O)CCc4ccccc4)cc3)n2)cc1,0
CCCn1c(-c2sccc2C)n[nH]c1=O,0
CCN(CC)S(=O)(=O)c1ccc2c(c1)nc(CN1CCN(S(=O)(=O)N(C)C)CC1)n2C,0
Cc1c(Cl)cccc1NC(=O)CN1CCN(Cc2ccc(F)cc2Cl)S1(=O)=O,+

# Bioassay records from PubChem.
